Binding signal data for five sequences are collected here from article PMC11006913.

Numbering of substitutions follows the chain as printed.

Common to all, as to test: PBM; 200 nM protein, PBS
Conditions in all cases: dsDNA, one strand shown

Test [1] addresses HOXC10 (Homo sapiens, UniProt Q9NYD6 254-340).
The target of test [2] is T1, PAX4 (Homo sapiens, UniProt O43316 9-242, R200K).
T1 sequence: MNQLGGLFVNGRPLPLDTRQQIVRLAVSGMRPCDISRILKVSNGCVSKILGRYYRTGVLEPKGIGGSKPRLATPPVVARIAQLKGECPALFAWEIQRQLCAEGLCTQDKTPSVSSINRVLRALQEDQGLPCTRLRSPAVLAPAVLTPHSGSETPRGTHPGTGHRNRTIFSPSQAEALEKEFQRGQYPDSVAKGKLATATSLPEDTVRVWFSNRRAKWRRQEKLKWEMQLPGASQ

The target of test [3] is T2, PAX4 (Homo sapiens, UniProt O43316 9-242).
T2 sequence: T1 sequence with K192R

Test [4] deals with ALX1 (Homo sapiens, UniProt Q15699 118-204, L144V).
The target in test [5] is T3, PAX4 (Homo sapiens, UniProt O43316 9-242, R200Q).
T3 sequence: T1 sequence with K192Q

The target in test [6] is ALX1 (Homo sapiens, UniProt Q15699 118-204, L144R).
Test [7] addresses T4, PAX4 (Homo sapiens, UniProt O43316 9-242, F177V).
T4 sequence: T1 sequence with F169V, K192R

For test [8], the target named is HOXC10 (Homo sapiens, UniProt Q9NYD6 254-340, K271E).
Test [9] has as its target T5, PAX4 (Homo sapiens, UniProt O43316 9-242, F177Y).
T5 sequence: T1 sequence with F169Y, K192R

The target of test [10] is T6, PAX4 (Homo sapiens, UniProt O43316 9-242, R227W).
T6 sequence: T1 sequence with K192R, R219W

In test [11] the target is ALX1 (Homo sapiens, UniProt Q15699 118-204).
The target in test [12] is HOXB6 (Homo sapiens, UniProt P17509 132-218, K202E).
Test [13] has as its target MSX2 (Homo sapiens, UniProt P35548 130-214, R199I).
Test [14] deals with HOXD13 (Homo sapiens, UniProt P35453 263-343, T313R).
Test [15] has as its target HOXD13 (Homo sapiens, UniProt P35453 263-343).
For test [16], the target named is MSX2 (Homo sapiens, UniProt P35548 130-214).
In test [17] the target is HOXD13 (Homo sapiens, UniProt P35453 263-343, T313A).
Test [18] concerns the target MSX2 (Homo sapiens, UniProt P35548 130-214, F161Y).
Test [19] has as its target HOXB6 (Homo sapiens, UniProt P17509 132-218).
Test [20] deals with PRRX1 (Homo sapiens, UniProt P54821 80-166, F113S).
Test [21] concerns the target PRRX1 (Homo sapiens, UniProt P54821 80-166).
In test [22] the target is PROP1 (Homo sapiens, UniProt O75360 56-141).
Test [23] deals with PROP1 (Homo sapiens, UniProt O75360 56-141, R99H).
Test [24] deals with PROP1 (Homo sapiens, UniProt O75360 56-141, F88S).
Chain of PROP1 (Homo sapiens, UniProt O75360 56-141, F88S) (O75360 56-141 F88S): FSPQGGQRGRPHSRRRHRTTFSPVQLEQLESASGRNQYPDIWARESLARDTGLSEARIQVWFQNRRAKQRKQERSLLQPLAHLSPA

Chain of HOXD13 (Homo sapiens, UniProt P35453 263-343, T313A) (P35453 263-343 T313A): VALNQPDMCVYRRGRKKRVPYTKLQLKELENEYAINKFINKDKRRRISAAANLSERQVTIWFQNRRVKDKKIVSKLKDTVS
Chain of HOXD13 (Homo sapiens, UniProt P35453 263-343, T313R) (P35453 263-343 T313R): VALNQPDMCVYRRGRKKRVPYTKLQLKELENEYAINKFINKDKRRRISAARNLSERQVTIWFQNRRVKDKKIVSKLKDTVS
Chain of HOXC10 (Homo sapiens, UniProt Q9NYD6 254-340) (Q9NYD6 254-340): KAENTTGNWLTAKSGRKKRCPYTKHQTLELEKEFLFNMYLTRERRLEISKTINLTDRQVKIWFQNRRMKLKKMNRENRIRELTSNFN
Chain of HOXC10 (Homo sapiens, UniProt Q9NYD6 254-340, K271E) (Q9NYD6 254-340 K271E): as the sequence (Q9NYD6 254-340) above, with K18E counted along it
Chain of HOXD13 (Homo sapiens, UniProt P35453 263-343) (P35453 263-343): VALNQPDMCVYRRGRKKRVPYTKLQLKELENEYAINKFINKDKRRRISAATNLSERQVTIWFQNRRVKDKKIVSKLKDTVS
Chain of HOXB6 (Homo sapiens, UniProt P17509 132-218) (P17509 132-218): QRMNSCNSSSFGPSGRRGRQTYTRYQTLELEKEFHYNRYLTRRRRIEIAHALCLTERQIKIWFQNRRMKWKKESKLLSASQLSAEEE
Chain of HOXB6 (Homo sapiens, UniProt P17509 132-218, K202E) (P17509 132-218 K202E): as the sequence (P17509 132-218) above, with K71E counted along it
Chain of MSX2 (Homo sapiens, UniProt P35548 130-214) (P35548 130-214): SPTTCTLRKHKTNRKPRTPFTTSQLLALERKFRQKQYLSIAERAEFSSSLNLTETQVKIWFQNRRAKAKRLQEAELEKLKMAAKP
Chain of ALX1 (Homo sapiens, UniProt Q15699 118-204) (Q15699 118-204): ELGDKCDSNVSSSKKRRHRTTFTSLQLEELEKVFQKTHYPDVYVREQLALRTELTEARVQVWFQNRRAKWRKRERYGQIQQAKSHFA
Chain of ALX1 (Homo sapiens, UniProt Q15699 118-204, L144V) (Q15699 118-204 L144V): as the sequence (Q15699 118-204) above, with L27V counted along it
Chain of MSX2 (Homo sapiens, UniProt P35548 130-214, R199I) (P35548 130-214 R199I): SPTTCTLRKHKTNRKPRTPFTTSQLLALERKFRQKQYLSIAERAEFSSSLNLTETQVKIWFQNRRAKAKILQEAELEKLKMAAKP
Chain of PRRX1 (Homo sapiens, UniProt P54821 80-166, F113S) (P54821 80-166 F113S): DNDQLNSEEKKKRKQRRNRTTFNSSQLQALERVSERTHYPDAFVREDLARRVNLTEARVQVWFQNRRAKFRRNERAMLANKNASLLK
Chain of PROP1 (Homo sapiens, UniProt O75360 56-141, R99H) (O75360 56-141 R99H): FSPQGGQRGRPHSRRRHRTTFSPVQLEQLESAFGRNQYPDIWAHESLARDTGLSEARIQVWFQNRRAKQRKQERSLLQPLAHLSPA
Chain of PROP1 (Homo sapiens, UniProt O75360 56-141) (O75360 56-141): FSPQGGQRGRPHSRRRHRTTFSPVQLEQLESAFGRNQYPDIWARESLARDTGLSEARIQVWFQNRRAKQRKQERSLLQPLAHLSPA
Chain of MSX2 (Homo sapiens, UniProt P35548 130-214, F161Y) (P35548 130-214 F161Y): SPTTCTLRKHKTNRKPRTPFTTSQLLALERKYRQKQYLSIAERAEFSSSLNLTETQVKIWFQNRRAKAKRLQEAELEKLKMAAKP
Chain of ALX1 (Homo sapiens, UniProt Q15699 118-204, L144R) (Q15699 118-204 L144R): as the sequence (Q15699 118-204) above, with L27R counted along it
Chain of PRRX1 (Homo sapiens, UniProt P54821 80-166) (P54821 80-166): as the sequence (P54821 80-166 F113S) above, with S34F counted along it

ACCCGAGC: the binding signal in the test with HOXC10 [1] was 10.1 upbm affinity estimate (log intensity, higher = more binding, comparable within an allelic series); with PAX4 [2], 9.37 upbm affinity estimate (log intensity, higher = more binding, comparable within an allelic series); with PAX4 [3], 9.24 upbm affinity estimate (log intensity, higher = more binding, comparable within an allelic series); in the test with ALX1 [4], 6.62 upbm affinity estimate (log intensity, higher = more binding, comparable within an allelic series); with PAX4 [5] it was 9.32 upbm affinity estimate (log intensity, higher = more binding, comparable within an allelic series); with ALX1 [6], 6.43 upbm affinity estimate (log intensity, higher = more binding, comparable within an allelic series). Besides, the binding signal is 9.28 upbm affinity estimate (log intensity, higher = more binding, comparable within an allelic series) in the test with PAX4 [7]; 10 upbm affinity estimate (log intensity, higher = more binding, comparable within an allelic series) with HOXC10 [8]; 9.29 upbm affinity estimate (log intensity, higher = more binding, comparable within an allelic series) with PAX4 [9]; 9.37 upbm affinity estimate (log intensity, higher = more binding, comparable within an allelic series) with PAX4 [10]; 6.4 upbm affinity estimate (log intensity, higher = more binding, comparable within an allelic series) with ALX1 [11].

GGCTAGCC: the binding signal with HOXC10 [1] was 9.92 upbm affinity estimate (log intensity, higher = more binding, comparable within an allelic series); with HOXB6 [12], 8.91 upbm affinity estimate (log intensity, higher = more binding, comparable within an allelic series); in the test with MSX2 [13], 9.46 upbm affinity estimate (log intensity, higher = more binding, comparable within an allelic series); with HOXD13 [14], 9.4 upbm affinity estimate (log intensity, higher = more binding, comparable within an allelic series); in the test with HOXD13 [15], 9.37 upbm affinity estimate (log intensity, higher = more binding, comparable within an allelic series); with HOXC10 [8], 9.98 upbm affinity estimate (log intensity, higher = more binding, comparable within an allelic series). Further, the binding signal with MSX2 [16] was 9.52 upbm affinity estimate (log intensity, higher = more binding, comparable within an allelic series); with HOXD13 [17], 9.39 upbm affinity estimate (log intensity, higher = more binding, comparable within an allelic series); with MSX2 [18] it was 9.51 upbm affinity estimate (log intensity, higher = more binding, comparable within an allelic series); in the test with HOXB6 [19], 8.87 upbm affinity estimate (log intensity, higher = more binding, comparable within an allelic series).

As to CGCCCCCG, the binding signal with HOXC10 [1] was 10 upbm affinity estimate (log intensity, higher = more binding, comparable within an allelic series); with PAX4 [2] it was 9.05 upbm affinity estimate (log intensity, higher = more binding, comparable within an allelic series); with PRRX1 [20], 9.19 upbm affinity estimate (log intensity, higher = more binding, comparable within an allelic series); in the test with PAX4 [3], 9.27 upbm affinity estimate (log intensity, higher = more binding, comparable within an allelic series); in the test with HOXB6 [12] it was 8.93 upbm affinity estimate (log intensity, higher = more binding, comparable within an allelic series); with HOXD13 [14], 9.18 upbm affinity estimate (log intensity, higher = more binding, comparable within an allelic series). The binding signal with PAX4 [5] is 9.26 upbm affinity estimate (log intensity, higher = more binding, comparable within an allelic series); with HOXD13 [15], 9.19 upbm affinity estimate (log intensity, higher = more binding, comparable within an allelic series); in the test with PAX4 [7], 9.01 upbm affinity estimate (log intensity, higher = more binding, comparable within an allelic series); with HOXC10 [8] it was 9.94 upbm affinity estimate (log intensity, higher = more binding, comparable within an allelic series); with PAX4 [9] it was 8.92 upbm affinity estimate (log intensity, higher = more binding, comparable within an allelic series); with HOXD13 [17], 9.4 upbm affinity estimate (log intensity, higher = more binding, comparable within an allelic series). In addition, the binding signal with PAX4 [10] was 9.12 upbm affinity estimate (log intensity, higher = more binding, comparable within an allelic series); with PRRX1 [21] it was 9.18 upbm affinity estimate (log intensity, higher = more binding, comparable within an allelic series); with HOXB6 [19], 8.91 upbm affinity estimate (log intensity, higher = more binding, comparable within an allelic series).

Turning to AGCGGGGG, the binding signal in the test with HOXC10 [1] is 10.1 upbm affinity estimate (log intensity, higher = more binding, comparable within an allelic series); with PAX4 [2], 9.03 upbm affinity estimate (log intensity, higher = more binding, comparable within an allelic series); with PAX4 [3], 9.24 upbm affinity estimate (log intensity, higher = more binding, comparable within an allelic series); with PAX4 [5], 9.17 upbm affinity estimate (log intensity, higher = more binding, comparable within an allelic series); in the test with PAX4 [7], 9 upbm affinity estimate (log intensity, higher = more binding, comparable within an allelic series); with HOXC10 [8], 9.93 upbm affinity estimate (log intensity, higher = more binding, comparable within an allelic series). In addition, the binding signal with PAX4 [9] was 9.11 upbm affinity estimate (log intensity, higher = more binding, comparable within an allelic series); in the test with PROP1 [22] it was 6.68 upbm affinity estimate (log intensity, higher = more binding, comparable within an allelic series); with PROP1 [23] it was 6.47 upbm affinity estimate (log intensity, higher = more binding, comparable within an allelic series); in the test with PROP1 [24], 6.14 upbm affinity estimate (log intensity, higher = more binding, comparable within an allelic series); with PAX4 [10] it was 9.16 upbm affinity estimate (log intensity, higher = more binding, comparable within an allelic series).

Take GTTTACGA: the binding signal was 12.2 upbm affinity estimate (log intensity, higher = more binding, comparable within an allelic series) with HOXC10 [1]; 10.8 upbm affinity estimate (log intensity, higher = more binding, comparable within an allelic series) with HOXD13 [14]; 12.1 upbm affinity estimate (log intensity, higher = more binding, comparable within an allelic series) in the test with HOXD13 [15]; 11.6 upbm affinity estimate (log intensity, higher = more binding, comparable within an allelic series) with HOXC10 [8]; 11.9 upbm affinity estimate (log intensity, higher = more binding, comparable within an allelic series) in the test with HOXD13 [17].
